# Assay results published in PubChem BioAssay AID540317 (National Center for Advancing Translational Sciences (NCATS), 2011).
# Out of some 390,000 compounds screened, about 2,200 (0.56%) were called active. Another 3% or so got no clear call; they are omitted. The list comes from a sample in which actives are over-represented; it also holds similar structures and randomly drawn compounds. Values without a mark were called inactive. Calls come from the whole dose curve; as a rule, active = well fitted inhibition curve with a large enough effect; inconclusive = small, poorly fitted or top-dose-only effect; inactive = no such curve, though single readings can be large or run the other way.
# Biological target: Chromobox protein homolog 1 (Homo sapiens) (UniProt P83916)
# Sequence (P83916 whole entry, looked up): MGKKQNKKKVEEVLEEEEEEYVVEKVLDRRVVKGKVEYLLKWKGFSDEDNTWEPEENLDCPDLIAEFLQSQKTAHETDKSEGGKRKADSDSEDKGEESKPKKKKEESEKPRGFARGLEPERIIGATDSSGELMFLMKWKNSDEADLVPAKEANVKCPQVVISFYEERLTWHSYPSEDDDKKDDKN
# Experiment: HTS for Inhibitors of HP1-beta Chromodomain Interactions with Methylated Histone Tails; note: nearly all actives have a fitted effect of over 70% in size
# Settings: AlphaScreen HP1-beta / biotin-H3K9me3 peptide binding; series mostly up to 114 µM; activity change, negative = inhibition: at the top concentration
# In short: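 AlphaScreen: HP1-beta (50 nM) preformed 30 min with biotin-H3(1-18)K9me3 peptide (50 nM) in PBS pH 7.4, 0.01% Tween-20. Compound added for 30 min at RT, then streptavidin donor/nickel chelate acceptor beads (10 ug/mL) for 30 min.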
# Potency is the fitted concentration of half-maximal effect.
SMILES,"activity change, negative = inhibition",Potency
COc1cccc(NCCC(=O)c2cccc([N+](=O)[O-])c2)c1,,79.4 µM (active)
NS(=O)(=O)c1cc(C(=O)OCC(=O)NNC(=O)c2ccccc2)ccc1Cl,20.8%,
Cc1nc(N2CCOCC2)c2c(C(=O)NCc3cccc(Cl)c3)c(C)oc2n1,34.2%,
COc1cc(/C=N/Nc2ccc(C)cc2)cc(Br)c1O,,79.4 µM (active)
Cc1ccc(-c2cn3c(n2)sc2cc(C(=O)NCCCc4ccccc4)ccc23)cc1,30%,
COc1ccccc1-c1cc(C(F)(F)F)nc(S(=O)(=O)CCCC(=O)Nc2ccc(F)cc2F)n1,62.8%,
C=CC(=O)Nc1ccc(Nc2ccnc(Nc3ccc(N4CCN(C)CC4)cc3)n2)cc1,,44.7 µM (active)
O=C(c1cccc(Br)c1)N1CCN(Cc2cc(=O)n3nc(-c4ccccc4)sc3n2)CC1,20.1% [at 57 µM],
CCN(CC)CCNC(=O)Cn1ncc2c3ccccc3n(Cc3ccccc3C)c2c1=O,27.7%,
Cc1cc2c(cc3c(SCc4cccc(Cl)c4)nnc(C)n32)o1,-21.8%,
CC(=O)Oc1ccc(OC(C)=O)c2c1C1C=CC2CC1,,89.1 µM (active)
COC(=O)C1=C(C)N(c2ccc(Br)cc2)C(=O)/C1=C\c1ccco1,,44.7 µM (active)
O=C(CSc1nc(-c2cccc(F)c2)[nH]c1-c1ccccc1)Nc1ccc2c(c1)OCO2,-8.38%,
CCc1ccc(NC(=O)CN2C(=O)CCSc3ccc(S(=O)(=O)N4CCCC4)cc32)cc1,18.2% [at 57 µM],
CCCCSc1ncnc2c1sc1nc(N3CCOCC3)c3c(c12)CCCC3,44.3%,
COc1ccc(C2CC(O)(c3ccccc3)Oc3cc(C)cc(C)c32)cc1 (configuration not stated),36.4%,

SMILES,"activity change, negative = inhibition",Potency
Oc1ccc(N2CCN(C(=S)NCc3ccccc3)CC2)cc1,-18.1%,
CN(Cc1ccccc1)C(=O)c1cn(C)c2ccc(S(=O)(=O)N(C)C3CCCCC3)cc2c1=O,28.9%,
CC(C)c1ccc(NS(=O)(=O)c2ccc3[nH]cc(C(=O)NC4CCCC4)c(=O)c3c2)cc1,3.66%,
Cc1ccc2cccc(NC(=O)c3cccc4ccccc34)c2n1,87.3%,
CCN(CC)c1ccc(NC(=O)CN2CCN(c3ccccn3)CC2)cc1,-7.25%,
Cc1ccc(NC(=O)C(Cc2ccccc2)NS(=O)(=O)c2ccc3c(c2)oc(=O)n3C)cc1C (configuration not stated),28%,
CCOC(=O)C1CCCN(C(=O)c2ccc(-n3ccc4ccccc43)s2)C1 (configuration not stated),99.9%,
COc1ccc(C(=O)CSc2c(C(C)C)cnc3c2c(=O)n(C)c(=O)n3C)cc1,28.3% [at 57 µM],
Cc1ccc(-c2ccc(CCC(=O)O)n2-c2ccc(C(N)=O)cc2)cc1,6.36%,
CCOc1ccc(N(Cc2ccccc2)C(=O)c2nc(SCC)ncc2Cl)cc1,39.6%,
OCC(CO)(CO)NCc1ccc(-c2ccccc2)cc1,16.6%,
Cc1ccc(NC(=O)c2ccc3[nH]c(C)cc(=O)c3c2)c(C)c1,6.09%,
COc1cc(/C=N\Nc2nc(-c3cccs3)c(NC(C)=O)s2)ccc1O,,22.4 µM (active)
COc1ccc(CN2CCC(=O)c3ccccc3S2(=O)=O)cc1,34.2%,
C=C1CCN(Cc2ccc(OC)cc2)S(=O)(=O)c2ccccc21,15.4%,
Cc1ccc(C)c(N2C(=O)N(Cc3c(F)cccc3Cl)c3ccccc3S2(=O)=O)c1,51.8%,
